Measured values: PubChem BioAssay (NCATS)
Records with an inconclusive call do not appear. The source made the active and inactive calls. The call rests on the fitted dose curve; in most records, active means well fitted curve in the direction sought with a large enough effect; inconclusive means small, poorly fitted or top-dose-only effect, or another doubt; inactive means no such curve, though single readings can be large; an effect the other way counts as inactive or inconclusive.

How the values were obtained:
[1] = qHTS of pediatric cancer cell lines to identify multiple opportunities for drug repurposing: Primary screen for NB-EBc1 cells (AID 1347095)
Outline: (§1)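 Cells seeded at 500-1,000 cells/well in growth media, rested 5 hours at 37 degrees C, 5% CO2, then dosed; MIPE compounds at 11-point (from 0.78 nM) and NPC at 8-point (from 0.59 nM) final concentrations. Viability by CellTiter-Glo luminescence after 48 hours.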

[2] = qHTS of pediatric cancer cell lines to identify multiple opportunities for drug repurposing: Primary screen for U-2 OS cells (AID 1347096); further: nearly all actives have a fitted effect of over 50% in size
Outline: (§2)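 Cells (500-1,000/well) rested 5 h, then received compounds for 48 h; metabolically active cells were measured by CellTiter-Glo luminescence. Final concentrations spanned up to 46 µM (MIPE, 11-point) or 0.59 nM-46 µM (NPC, 8-point) in primary screens, 11-point in follow-ups.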

[3] = qHTS of pediatric cancer cell lines to identify multiple opportunities for drug repurposing: Primary screen for Saos-2 cells (AID 1347097); further: nearly all actives have a fitted effect of over 40% in size
Outline: as §1

[4] = qHTS of pediatric cancer cell lines to identify multiple opportunities for drug repurposing: Primary screen for SK-N-SH cells (AID 1347098); further: nearly all actives have a fitted effect of over 65% in size
Outline: as §2

[5] = qHTS of pediatric cancer cell lines to identify multiple opportunities for drug repurposing: Primary screen for NB1643 cells (AID 1347099); further: nearly all actives have a fitted effect of over 50% in size
Outline: as §1

[6] = qHTS of pediatric cancer cell lines to identify multiple opportunities for drug repurposing: Primary screen for LAN-5 cells (AID 1347100)
Outline: as §2

[7] = qHTS of pediatric cancer cell lines to identify multiple opportunities for drug repurposing: Primary screen for BT-12 cells (AID 1347101); further: nearly all actives have a fitted effect of over 25% in size
Outline: as §2

[8] = qHTS of pediatric cancer cell lines to identify multiple opportunities for drug repurposing: Primary screen for Rh18 cells (AID 1347102); further: nearly all actives have a fitted effect of over 65% in size
Outline: as §2

[9] = qHTS of pediatric cancer cell lines to identify multiple opportunities for drug repurposing: Primary screen for OHS-50 cells (AID 1347103); further: nearly all actives have a fitted effect of over 40% in size
Outline: as §2

[10] = qHTS of pediatric cancer cell lines to identify multiple opportunities for drug repurposing: Primary screen for RD cells (AID 1347104); further: nearly all actives have a fitted effect of over 55% in size
Outline: as §1

Measured: Potency
Potency means the concentration at half of the fitted maximal effect.

CN(C)Cc1c(C(=O)NCCOc2ccc(C(=O)NO)cc2)oc2ccccc12
active: [1] 662 nM | [2] 2960 nM | [3] 2960 nM | [4] 2410 nM | [5] 935 nM | [6] 469 nM | [7] 3850 nM | [8] 590 nM | [9] 769 nM | [10] 1870 nM

CC(C)[C@H](C(=O)Nc1ccc(C(=O)NO)cc1)c1ccccc1
active: [1] 526 nM | [2] 1180 nM | [3] 1480 nM | [4] 2410 nM | [5] 418 nM | [6] 526 nM | [7] 3060 nM | [8] 743 nM | [9] 1220 nM | [10] 2640 nM

Cc1cnc(Nc2ccc(F)cc2Cl)nc1-c1c[nH]c(C(=O)N[C@H](CO)c2cccc(Cl)c2)c1
active: [1] 833 nM | [2] 7430 nM | [3] 1480 nM | [4] 17100 nM | [5] 18700 nM | [6] 469 nM | [7] 432 nM | [8] 16600 nM | [9] 544 nM | [10] 2350 nM

O=C(Nc1cn[nH]c1-c1nc2ccc(CN3CCOCC3)cc2[nH]1)NC1CC1
active: [1] 1480 nM | [2] 4690 nM | [3] 935 nM | [4] 242 nM | [5] 5260 nM | [6] 10.5 nM | [7] 7690 nM | [8] 935 nM | [9] 1530 nM | [10] 5900 nM

Nc1ccc(C(=O)c2cc3c(ccc4ccccc43)[nH]2)cc1
inactive: [2] | [8]
active: [1] 1660 nM | [3] 2350 nM | [4] 7640 nM | [5] 16600 nM | [6] 833 nM | [7] 9680 nM | [9] 10900 nM | [10] 5900 nM

CCOc1ccccc1OCCNC(C)Cc1ccc(OC)c(S(N)(=O)=O)c1 (stereo not drawn)
inactive: all assays above

COC(=O)Nc1ccc(-c2nc(N3CCOCC3)c3cnn(C4CCN(Cc5cccnc5)CC4)c3n2)cc1
active: [1] 1180 nM | [3] 833 nM | [4] 21500 nM | [6] 14800 nM | [7] 1090 nM | [8] 935 nM | [9] 109 nM | [10] 1320 nM
inactive: [2] | [5]

Cc1nc(Nc2n[nH]c3c2CN(C(=O)N[C@H](CN(C)C)c2ccccc2)C3(C)C)c2sccc2n1
active: [1] 10500 nM | [2] 9350 nM | [3] 1660 nM | [4] 17100 nM | [5] 935 nM | [6] 418 nM | [7] 2430 nM | [8] 1320 nM | [9] 3.2 nM | [10] 2960 nM

C1=CCOCc2cc(ccc2OCCN2CCCC2)Nc2nccc(n2)-c2cccc(c2)OCC1
inactive: [2]
active: [1] 7430 nM | [3] 5260 nM | [4] 7640 nM | [5] 7430 nM | [6] 2640 nM | [7] 7690 nM | [8] 7430 nM | [9] 2170 nM | [10] 11800 nM

CN(C)CC=CC(=O)Nc1cc2c(Nc3ccc(F)c(Cl)c3)ncnc2cc1O[C@H]1CCOC1
active: [1] 9350 nM | [2] 18700 nM | [3] 10500 nM | [4] 24100 nM | [5] 296 nM | [6] 7430 nM | [7] 21700 nM | [8] 14800 nM | [9] 3060 nM | [10] 5900 nM

Cc1ccc(NC(=O)C2(c3ccc4c(c3)OC(F)(F)O4)CC2)nc1-c1cccc(C(=O)O)c1
active: [1] 66.2 nM | [2] 590 nM | [3] 148 nM | [4] 136 nM | [5] 33.2 nM | [6] 83.3 nM | [7] 122 nM | [8] 833 nM | [9] 54.4 nM | [10] 74.3 nM

CCOc1cc2ncc(C#N)c(Nc3ccc(F)c(Cl)c3)c2cc1NC(=O)C=CCN(C)C
active: [1] 9350 nM | [3] 2960 nM | [4] 341 nM | [5] 1050 nM | [6] 4180 nM | [7] 7690 nM | [8] 10500 nM | [9] 137 nM | [10] 526 nM
inactive: [2]

CN1CCN(c2ccc3nc(-c4c(N)c5c(F)cccc5[nH]c4=O)[nH]c3c2)CC1
active: [1] 3720 nM | [2] 18700 nM | [3] 5900 nM | [4] 15200 nM | [5] 16600 nM | [6] 4690 nM | [7] 17200 nM | [8] 20900 nM | [9] 1720 nM | [10] 18700 nM

COc1cccc(-c2ccc(NC(=O)C3=C(C(=O)O)CCC3)c(F)c2)c1
active: [1] 3720 nM | [3] 13200 nM | [4] 24100 nM | [5] 5260 nM | [6] 13200 nM | [7] 19300 nM
inactive: [2] | [8]
